Common to all, as to assay: DAPPL (digital affinity profiling via proximity ligation, sequencing); 10 mM Tris-HCl pH 7.5, 50 mM NaCl, 1 mM DTT, 4% glycerol, room temperature, 30 min; GST-TFs on glutathione beads, 16-mer random dsDNA library, 0.1% formaldehyde crosslink after washing; high values mean tight binding
Settings in all cases: protein: recombinant; tags: N-terminal GST; dsDNA, one strand shown

One assay deals with T1, ELK1 (Homo sapiens, UniProt P19419 1-428).
T1 sequence: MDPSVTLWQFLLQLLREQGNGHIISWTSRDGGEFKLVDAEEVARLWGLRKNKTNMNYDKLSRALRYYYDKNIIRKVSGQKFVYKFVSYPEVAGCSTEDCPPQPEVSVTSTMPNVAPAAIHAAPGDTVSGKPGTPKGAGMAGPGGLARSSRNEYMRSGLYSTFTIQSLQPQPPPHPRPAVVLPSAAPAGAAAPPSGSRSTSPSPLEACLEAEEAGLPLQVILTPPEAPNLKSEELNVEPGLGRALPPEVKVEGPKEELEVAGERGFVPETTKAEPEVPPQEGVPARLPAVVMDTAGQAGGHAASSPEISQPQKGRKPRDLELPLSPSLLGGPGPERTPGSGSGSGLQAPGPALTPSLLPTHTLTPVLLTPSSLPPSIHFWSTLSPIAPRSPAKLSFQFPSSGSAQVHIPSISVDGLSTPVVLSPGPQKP
Put shortly: (§1)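 Each value of binding signal is a hexamer's read frequency for a factor divided by the same hexamer's frequency in the tag-only sample. Barcoded, bead-captured GST fusions of human transcription factors made in yeast were pooled with that sample and incubated with 200 nmole of a random double-stranded 16-mer DNA library in Tris/NaCl/DTT/glycerol buffer at room temperature for 30 min. Washing, 0.1% formaldehyde crosslinking, proximity ligation, PCR and Illumina NextSeq500 sequencing followed.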

Another assay concerns the target T2, GABPA (Homo sapiens, UniProt Q06546 1-454).
T2 sequence: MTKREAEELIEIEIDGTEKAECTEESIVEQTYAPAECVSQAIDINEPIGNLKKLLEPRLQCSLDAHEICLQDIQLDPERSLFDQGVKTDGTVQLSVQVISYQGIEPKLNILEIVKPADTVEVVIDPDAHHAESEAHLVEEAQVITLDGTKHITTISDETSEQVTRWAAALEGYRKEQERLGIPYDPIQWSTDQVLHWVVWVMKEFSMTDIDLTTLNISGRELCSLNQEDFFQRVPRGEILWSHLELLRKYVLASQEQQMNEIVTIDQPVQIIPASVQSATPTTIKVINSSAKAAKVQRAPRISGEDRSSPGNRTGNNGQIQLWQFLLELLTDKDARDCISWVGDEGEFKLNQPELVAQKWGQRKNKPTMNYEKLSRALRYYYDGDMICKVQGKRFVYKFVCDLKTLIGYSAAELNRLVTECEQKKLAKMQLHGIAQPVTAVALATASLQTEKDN
Put shortly:
as §1

The target of another assay is T3, ERG (Homo sapiens, UniProt P11308 1-479).
T3 sequence: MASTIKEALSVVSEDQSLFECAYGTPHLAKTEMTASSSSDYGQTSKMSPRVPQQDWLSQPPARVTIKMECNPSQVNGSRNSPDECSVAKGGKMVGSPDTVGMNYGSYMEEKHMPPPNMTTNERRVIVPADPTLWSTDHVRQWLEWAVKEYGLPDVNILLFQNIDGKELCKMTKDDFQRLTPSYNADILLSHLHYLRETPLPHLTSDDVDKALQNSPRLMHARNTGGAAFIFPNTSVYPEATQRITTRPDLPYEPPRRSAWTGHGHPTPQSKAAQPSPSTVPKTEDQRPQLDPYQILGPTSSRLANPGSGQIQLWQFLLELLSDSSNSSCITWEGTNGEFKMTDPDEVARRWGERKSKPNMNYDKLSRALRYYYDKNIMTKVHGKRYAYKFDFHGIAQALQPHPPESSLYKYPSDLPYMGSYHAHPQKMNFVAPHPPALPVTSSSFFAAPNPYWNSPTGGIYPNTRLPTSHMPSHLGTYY
The method in brief:
as §1

The target in a further assay is ELF1 (Homo sapiens, UniProt P32519 1-619). The method in brief:
as §1

In another assay the target is T4, EHF (Homo sapiens, UniProt Q9NZC4 1-300).
T4 sequence: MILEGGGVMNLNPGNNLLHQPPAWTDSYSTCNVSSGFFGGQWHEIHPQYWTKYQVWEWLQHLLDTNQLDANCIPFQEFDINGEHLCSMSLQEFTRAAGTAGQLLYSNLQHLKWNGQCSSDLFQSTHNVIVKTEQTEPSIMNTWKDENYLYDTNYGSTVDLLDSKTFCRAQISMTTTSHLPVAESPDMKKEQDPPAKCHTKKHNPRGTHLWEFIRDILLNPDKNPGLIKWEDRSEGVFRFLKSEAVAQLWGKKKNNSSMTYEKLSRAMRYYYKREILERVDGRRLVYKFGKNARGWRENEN
The method in brief:
as §1

In a further assay the target is SPIB (Homo sapiens, UniProt Q01892 1-262). The method in brief:
as §1

Another assay concerns the target ETV5 (Homo sapiens, UniProt P41161 1-510). Put shortly:
as §1

The next assay deals with ELF4 (Homo sapiens, UniProt Q99607 1-663). Put shortly:
as §1

For another assay, the target named is T5, ELF3 (Homo sapiens, UniProt P78545 1-371).
T5 sequence: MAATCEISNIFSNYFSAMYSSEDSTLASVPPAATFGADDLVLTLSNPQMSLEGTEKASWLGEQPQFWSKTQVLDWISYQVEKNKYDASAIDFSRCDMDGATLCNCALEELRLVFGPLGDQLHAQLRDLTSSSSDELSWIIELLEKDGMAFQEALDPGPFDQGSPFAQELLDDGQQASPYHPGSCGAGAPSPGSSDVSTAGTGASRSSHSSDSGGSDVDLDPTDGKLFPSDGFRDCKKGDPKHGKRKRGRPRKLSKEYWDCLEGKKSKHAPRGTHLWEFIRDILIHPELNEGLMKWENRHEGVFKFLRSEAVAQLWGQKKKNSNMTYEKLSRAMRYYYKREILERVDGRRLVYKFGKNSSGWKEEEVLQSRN
Put shortly:
as §1

Another assay deals with ETV1 (Homo sapiens, UniProt P50549 1-477). The method in brief: as §1
For a further assay, the target named is T6, ERF (Homo sapiens, UniProt P50548 1-548).
T6 sequence: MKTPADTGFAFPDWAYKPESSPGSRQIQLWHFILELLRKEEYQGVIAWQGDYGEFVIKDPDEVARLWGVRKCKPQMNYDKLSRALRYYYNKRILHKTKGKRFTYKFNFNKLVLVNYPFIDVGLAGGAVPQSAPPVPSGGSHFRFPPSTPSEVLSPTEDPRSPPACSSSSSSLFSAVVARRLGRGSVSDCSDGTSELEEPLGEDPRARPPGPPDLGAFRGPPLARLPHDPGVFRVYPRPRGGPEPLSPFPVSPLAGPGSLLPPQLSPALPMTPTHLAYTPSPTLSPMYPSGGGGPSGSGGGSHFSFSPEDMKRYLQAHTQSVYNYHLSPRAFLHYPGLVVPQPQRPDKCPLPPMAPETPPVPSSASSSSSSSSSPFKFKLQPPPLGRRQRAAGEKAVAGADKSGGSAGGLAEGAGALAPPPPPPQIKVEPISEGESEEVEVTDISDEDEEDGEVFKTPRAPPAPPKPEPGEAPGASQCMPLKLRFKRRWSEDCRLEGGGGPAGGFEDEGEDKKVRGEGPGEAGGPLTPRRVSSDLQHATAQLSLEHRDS
The method in brief:
as §1

The target in the next assay is T7, ETV3L (Homo sapiens, UniProt Q6ZN32 1-361).
T7 sequence: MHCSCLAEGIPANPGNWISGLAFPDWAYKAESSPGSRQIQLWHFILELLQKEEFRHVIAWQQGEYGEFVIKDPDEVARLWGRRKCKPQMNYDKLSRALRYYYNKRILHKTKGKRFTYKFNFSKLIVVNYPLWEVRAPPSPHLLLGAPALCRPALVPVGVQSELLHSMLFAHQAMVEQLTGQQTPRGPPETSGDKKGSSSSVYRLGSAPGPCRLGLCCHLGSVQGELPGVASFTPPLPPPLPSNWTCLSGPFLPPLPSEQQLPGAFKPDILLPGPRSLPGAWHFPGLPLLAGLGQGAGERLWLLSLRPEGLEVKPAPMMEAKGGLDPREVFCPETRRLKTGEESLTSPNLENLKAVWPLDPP
Put shortly:
as §1

The target in another assay is T8, ETS2 (Homo sapiens, UniProt P15036 1-469).
T8 sequence: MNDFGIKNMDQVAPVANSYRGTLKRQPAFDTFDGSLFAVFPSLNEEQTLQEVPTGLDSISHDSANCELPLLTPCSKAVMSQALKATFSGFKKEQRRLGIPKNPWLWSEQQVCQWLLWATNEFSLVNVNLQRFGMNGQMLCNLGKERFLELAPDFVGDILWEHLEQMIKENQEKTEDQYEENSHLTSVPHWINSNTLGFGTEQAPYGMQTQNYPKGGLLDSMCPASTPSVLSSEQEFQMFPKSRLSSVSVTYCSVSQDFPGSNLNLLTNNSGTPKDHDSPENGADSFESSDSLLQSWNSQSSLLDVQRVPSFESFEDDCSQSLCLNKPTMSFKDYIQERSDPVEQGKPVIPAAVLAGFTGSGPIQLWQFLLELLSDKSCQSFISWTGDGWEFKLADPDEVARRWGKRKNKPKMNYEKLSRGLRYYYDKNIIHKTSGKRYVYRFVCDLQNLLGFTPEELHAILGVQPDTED
Put shortly:
as §1

Another assay concerns the target T9, SPDEF (Homo sapiens, UniProt O95238 1-335).
T9 sequence: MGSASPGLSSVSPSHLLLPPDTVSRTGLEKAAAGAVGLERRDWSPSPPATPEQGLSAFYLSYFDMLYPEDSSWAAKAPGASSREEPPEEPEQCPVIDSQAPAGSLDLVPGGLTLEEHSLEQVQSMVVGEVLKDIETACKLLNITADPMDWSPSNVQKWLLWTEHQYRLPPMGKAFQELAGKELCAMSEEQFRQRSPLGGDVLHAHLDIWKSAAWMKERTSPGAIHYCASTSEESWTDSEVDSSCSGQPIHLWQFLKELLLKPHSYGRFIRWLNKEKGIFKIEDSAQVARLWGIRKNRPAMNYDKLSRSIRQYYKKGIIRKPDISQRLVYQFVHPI
Put shortly:
as §1

The target of a further assay is T10, ETV7 (Homo sapiens, UniProt Q9Y603 1-341).
T10 sequence: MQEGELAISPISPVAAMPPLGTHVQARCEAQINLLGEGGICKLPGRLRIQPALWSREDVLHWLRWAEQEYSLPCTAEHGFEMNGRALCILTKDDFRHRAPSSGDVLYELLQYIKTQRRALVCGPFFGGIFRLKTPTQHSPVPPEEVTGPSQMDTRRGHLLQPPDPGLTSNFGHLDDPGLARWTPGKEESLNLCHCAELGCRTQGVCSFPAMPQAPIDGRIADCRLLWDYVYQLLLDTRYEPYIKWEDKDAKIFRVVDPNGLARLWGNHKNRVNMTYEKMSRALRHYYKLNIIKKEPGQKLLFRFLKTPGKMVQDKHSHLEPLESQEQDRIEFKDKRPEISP
Put shortly: as §1

The target in a further assay is T11, ETV3 (Homo sapiens, UniProt P41162-2 1-143).
T11 sequence: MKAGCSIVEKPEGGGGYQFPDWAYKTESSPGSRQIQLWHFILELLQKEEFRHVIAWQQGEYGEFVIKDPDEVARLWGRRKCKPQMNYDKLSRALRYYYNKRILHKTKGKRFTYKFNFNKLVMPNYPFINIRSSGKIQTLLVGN
The method in brief: as §1

The next assay has as its target ETV6 (Homo sapiens, UniProt P41212 1-452). Put shortly:
as §1

This is an account of results in article PMC7862700, “An all-to-all approach to the identification of sequence-specific readers for epigenetic DNA modifications on cytosine”.

ETV5, sequence (P41161 whole entry): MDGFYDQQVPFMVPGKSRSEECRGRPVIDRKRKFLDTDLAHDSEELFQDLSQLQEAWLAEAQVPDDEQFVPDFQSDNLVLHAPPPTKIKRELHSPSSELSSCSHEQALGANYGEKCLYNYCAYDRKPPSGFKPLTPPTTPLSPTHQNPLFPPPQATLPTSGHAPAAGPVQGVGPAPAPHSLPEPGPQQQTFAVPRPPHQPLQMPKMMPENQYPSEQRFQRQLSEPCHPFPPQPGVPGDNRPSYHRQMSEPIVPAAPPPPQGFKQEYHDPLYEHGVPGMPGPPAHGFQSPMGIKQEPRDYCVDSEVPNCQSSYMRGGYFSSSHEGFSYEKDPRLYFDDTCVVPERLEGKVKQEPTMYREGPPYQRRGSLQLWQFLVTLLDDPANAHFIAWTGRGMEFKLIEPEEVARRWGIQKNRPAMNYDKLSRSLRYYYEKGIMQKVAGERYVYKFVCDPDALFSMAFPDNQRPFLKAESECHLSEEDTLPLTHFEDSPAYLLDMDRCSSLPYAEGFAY
ETV6, sequence (P41212 whole entry): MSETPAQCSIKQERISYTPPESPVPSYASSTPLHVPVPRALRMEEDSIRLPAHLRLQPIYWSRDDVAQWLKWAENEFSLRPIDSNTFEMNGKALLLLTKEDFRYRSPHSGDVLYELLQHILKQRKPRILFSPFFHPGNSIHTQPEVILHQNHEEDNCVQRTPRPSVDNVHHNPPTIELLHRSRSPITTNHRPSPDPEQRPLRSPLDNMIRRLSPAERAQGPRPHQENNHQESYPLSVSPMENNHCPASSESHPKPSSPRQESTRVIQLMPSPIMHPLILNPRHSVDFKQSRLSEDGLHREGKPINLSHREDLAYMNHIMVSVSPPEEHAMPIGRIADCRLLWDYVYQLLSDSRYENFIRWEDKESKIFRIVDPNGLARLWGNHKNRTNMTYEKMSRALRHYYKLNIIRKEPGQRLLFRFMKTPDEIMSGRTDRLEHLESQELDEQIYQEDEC
ETV1, sequence (P50549 whole entry): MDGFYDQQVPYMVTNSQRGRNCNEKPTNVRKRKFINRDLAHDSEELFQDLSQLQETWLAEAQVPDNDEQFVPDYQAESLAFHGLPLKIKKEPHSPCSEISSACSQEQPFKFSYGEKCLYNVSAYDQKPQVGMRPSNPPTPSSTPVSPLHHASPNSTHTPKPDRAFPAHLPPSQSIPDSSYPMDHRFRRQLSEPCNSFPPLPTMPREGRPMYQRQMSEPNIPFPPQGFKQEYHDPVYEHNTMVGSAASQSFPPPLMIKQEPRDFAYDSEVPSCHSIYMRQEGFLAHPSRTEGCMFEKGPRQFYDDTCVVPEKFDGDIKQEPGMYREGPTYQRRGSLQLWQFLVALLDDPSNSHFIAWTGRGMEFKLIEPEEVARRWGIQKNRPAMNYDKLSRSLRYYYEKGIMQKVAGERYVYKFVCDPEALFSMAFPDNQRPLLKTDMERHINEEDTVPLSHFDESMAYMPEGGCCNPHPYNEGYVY
ELF1, sequence (P32519 whole entry): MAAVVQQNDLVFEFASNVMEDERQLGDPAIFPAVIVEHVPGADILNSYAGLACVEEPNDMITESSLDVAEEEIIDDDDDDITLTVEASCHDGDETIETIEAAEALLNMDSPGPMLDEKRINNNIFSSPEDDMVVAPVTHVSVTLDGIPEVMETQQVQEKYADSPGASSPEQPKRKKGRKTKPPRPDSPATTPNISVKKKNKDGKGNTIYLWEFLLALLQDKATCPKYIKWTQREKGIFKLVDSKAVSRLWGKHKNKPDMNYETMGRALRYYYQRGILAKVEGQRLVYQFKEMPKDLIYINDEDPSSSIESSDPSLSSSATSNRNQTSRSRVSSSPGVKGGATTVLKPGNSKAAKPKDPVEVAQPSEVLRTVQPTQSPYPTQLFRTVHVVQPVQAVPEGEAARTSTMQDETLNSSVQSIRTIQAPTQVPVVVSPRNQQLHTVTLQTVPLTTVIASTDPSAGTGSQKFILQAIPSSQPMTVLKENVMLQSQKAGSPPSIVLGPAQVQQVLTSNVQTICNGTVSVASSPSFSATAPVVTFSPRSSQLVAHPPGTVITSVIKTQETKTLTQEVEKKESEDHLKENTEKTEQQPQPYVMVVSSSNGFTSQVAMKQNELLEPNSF
ELF4, sequence (Q99607 whole entry): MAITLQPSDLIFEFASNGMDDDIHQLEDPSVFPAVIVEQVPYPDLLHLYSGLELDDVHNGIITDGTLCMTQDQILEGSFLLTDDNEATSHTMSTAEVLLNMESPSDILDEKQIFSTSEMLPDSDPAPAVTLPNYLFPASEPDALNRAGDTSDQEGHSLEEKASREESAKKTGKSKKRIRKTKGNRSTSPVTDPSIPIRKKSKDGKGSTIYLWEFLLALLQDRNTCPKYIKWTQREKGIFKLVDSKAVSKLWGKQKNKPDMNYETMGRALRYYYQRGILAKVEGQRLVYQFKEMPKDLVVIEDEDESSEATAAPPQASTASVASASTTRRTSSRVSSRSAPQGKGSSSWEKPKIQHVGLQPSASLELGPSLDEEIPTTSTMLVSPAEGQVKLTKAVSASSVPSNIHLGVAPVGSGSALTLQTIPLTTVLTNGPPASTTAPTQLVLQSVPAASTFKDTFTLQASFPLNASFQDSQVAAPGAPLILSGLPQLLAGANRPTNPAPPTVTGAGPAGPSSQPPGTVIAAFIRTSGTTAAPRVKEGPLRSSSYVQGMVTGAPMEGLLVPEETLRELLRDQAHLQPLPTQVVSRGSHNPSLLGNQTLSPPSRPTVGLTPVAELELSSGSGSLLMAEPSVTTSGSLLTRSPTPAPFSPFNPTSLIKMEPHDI
SPIB, sequence (Q01892 whole entry): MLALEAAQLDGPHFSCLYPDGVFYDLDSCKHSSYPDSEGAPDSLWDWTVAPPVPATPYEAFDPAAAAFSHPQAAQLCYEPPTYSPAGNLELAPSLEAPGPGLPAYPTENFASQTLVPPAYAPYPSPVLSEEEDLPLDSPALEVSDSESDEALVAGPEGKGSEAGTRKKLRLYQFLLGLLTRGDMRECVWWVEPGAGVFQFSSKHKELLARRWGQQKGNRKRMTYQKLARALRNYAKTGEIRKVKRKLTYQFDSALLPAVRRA

For the sequence GACCGG, the binding signal in the assay with ELK1 was 1.11 fold enrichment (6-mer frequency, TF over GST control); in the assay with GABPA, 1.02 fold enrichment (6-mer frequency, TF over GST control); with ERG, 1.31 fold enrichment (6-mer frequency, TF over GST control); in the assay with ELF1, 1 fold enrichment (6-mer frequency, TF over GST control); with EHF, 1.06 fold enrichment (6-mer frequency, TF over GST control); with SPIB it was 1.07 fold enrichment (6-mer frequency, TF over GST control). Moreover, the binding signal was 1.12 fold enrichment (6-mer frequency, TF over GST control) with ETV5; 1.03 fold enrichment (6-mer frequency, TF over GST control) with ELF4; 1.14 fold enrichment (6-mer frequency, TF over GST control) with ELF3; 1.21 fold enrichment (6-mer frequency, TF over GST control) with ETV1; 1.06 fold enrichment (6-mer frequency, TF over GST control) with ERF; 1.08 fold enrichment (6-mer frequency, TF over GST control) in the assay with ETV3L. Also, the binding signal with ETS2 is 1.07 fold enrichment (6-mer frequency, TF over GST control); in the assay with SPDEF, 1.19 fold enrichment (6-mer frequency, TF over GST control); with ETV7 it was 1.06 fold enrichment (6-mer frequency, TF over GST control); with ETV3, 1.09 fold enrichment (6-mer frequency, TF over GST control); with ETV6 it was 1.03 fold enrichment (6-mer frequency, TF over GST control).

For GGCAAT, the binding signal was 1 fold enrichment (6-mer frequency, TF over GST control) with ELK1; 1 fold enrichment (6-mer frequency, TF over GST control) with GABPA; 1 fold enrichment (6-mer frequency, TF over GST control) in the assay with ETV5; 1.01 fold enrichment (6-mer frequency, TF over GST control) in the assay with ELF3; 1.02 fold enrichment (6-mer frequency, TF over GST control) in the assay with ERF.
